# Screening results (PubChem BioAssay)
# HepG2 tox: kills HepG2 cells in TGF-b inhibitor counter-screen. 410,000 compounds, 0.76% hits. HepG2 CAGA-GFP viability, ATP luminescence, 18 h. AID 588856. Potency, µM (doses to about 46.1 µM), most hits filed as cytotoxic
#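 CellTiter-Glo luminescence gave cytotoxicity after 18 hours at 37 degrees C. The cells were HepG2 CAGA-GFP in 1% FBS DMEM, stimulated with 500 pg/mL TGF-beta after compound addition. %Activity was normalised to no-cell wells (complete cell-killing) and DMSO (no toxicity), and curves were fitted and classified.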
# TGFb inhibitor: blocks TGF-b signaling | 410,000 compounds, 1.2% hits | Potency, µM (highest dose often 46.1 µM), hits mostly inhibitors | HepG2 CAGA-GFP TGF-b/SMAD3 reporter, GFP fluorescence, 18 h; TGF-beta stimulated, 500 pg/mL final; further: nearly all actives have a fitted effect of over 65% in size
#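 Per well, imaged GFP fluorescence of HEPG2 CAGA-GFP cells gives the signal; cells get compound, then TGF-beta (500 pg/mL final), 18 h at 37 degrees C; %Activity versus -TGF-beta and +DMSO controls.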
# TDP1 cell noCPT: qHTS for Inhibitors of human tyrosyl-DNA phosphodiesterase 1 (TDP1): qHTS in cells in absence of CPT. 420,000 compounds, 15% hits. DT40 Tdp1-/- hTDP1 cells, no CPT, ATP luminescence, 48 h. Potency, µM (titrated, usually from 46.2 µM), usual class: inhibitors; further: nearly all actives have a fitted effect of over 55% in size
#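 Cells were dispensed at 400 per well, compounds added by pin tool, plates incubated ≥48 hr at 37 °C, then CellTiter-Glo added for 30 min at room temperature before luminescence reading. Line: DT40 Tdp1-/- complemented with hTDP1; camptothecin omitted.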
# TDP1 cell CPT: growth inhibition of DT40 Tdp1-/-;hTDP1 cells with camptothecin (screen for TDP1 inhibitors); chicken DT40 Tdp1-/-;hTDP1 cells + 20 nM CPT, ATP luminescence, 48 h; Potency, µM (series often up to 46.2 µM), actives largely listed as inhibitors; 420,000 compounds, 12% hits; AID 686979; further: nearly all actives have a fitted effect of over 55% in size
#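 Chicken DT40 Tdp1-/- cells stably complemented with human TDP1 were seeded at 400 cells/well in medium containing 20 nM camptothecin, exposed to pin-transferred compounds, and grown at 37 °C for at least 48 hr. Viability was read as ATP luminescence.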
# HT1080 IDH1KD tx: HT-1080 IDH1 knockdown cell toxicity (counter line); AID 686971; HT-1080 IDH1 knockdown viability, ATP luminescence, 48 h; 360,000 compounds, 2% hits; Potency, µM (titrated, usually from 46.1 µM), usual class: cytotoxic
#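 Cytotoxicity counter-line: IDH1KD HT-1080, 48 h, CellTiter-Glo. Curves classed by r2, magnitude and activity.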
# HT1080NT lethal: kills 2HG-producing HT-1080-NT fibrosarcoma cells. 360,000 compounds, 1.6% hits. AID 686970. HT-1080-NT fibrosarcoma viability, CellTiter-Glo ATP luminescence, 48 h. Potency, µM (doses to about 46.1 µM), most hits filed as cytotoxic;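 further: NT is the 2HG producing partner of a matched IDH1 knockdown line; nearly all actives have a fitted effect of over 55% in size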
#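 Luminescent CellTiter-Glo readout after 48 hours of compound exposure at 37 degrees C defined viability of HT-1080-NT cells. Activity was normalized to DMSO wells and cell-free media wells; concentration-response curves were fitted and assigned curve classes.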
# A number is an active result; – = inactive; ? = inconclusive; · = not tested or not shown; [ ] = dose if it differs, or a comment. Hits are enriched below; roughly 17% of the tested compounds scored in any of these assays. The call rests on the fitted dose curve; in most records, active means well fitted curve in the direction sought with a large enough effect; inconclusive means small, poorly fitted or top-dose-only effect, or another doubt; inactive means no such curve, though single readings can be large; an effect the other way counts as inactive or inconclusive.
SMILES,HepG2 tox,TGFb inhibitor,TDP1 cell noCPT,TDP1 cell CPT,HT1080 IDH1KD tx,HT1080NT lethal
CCCCCc1c(C)nc(Nc2ccc(F)cc2)[nH]c1=O,–,–,16µM,?,?,?
Cc1ccc2c(C(=O)CNC3=NCCS3)c(C)[nH]c2c1,–,–,?,?,·,·
CCn1nc(NC(=O)c2ccccn2)c2cc3cccc(C)c3nc21,–,–,18µM,?,–,–
CCN(CC)S(=O)(=O)c1ccc2c(c1)N(CC(=O)N1CCN(c3ccc(Cl)cc3)CC1)C(=O)CO2,–,–,16µM,16µM,·,·
Fc1ccc(-n2ncc3c(Nc4cccc(Cl)c4)ncnc32)cc1,–,?,?,?,·,·
COC(=O)c1cc(NC2(c3ccccc3)C(=O)c3ccccc3C2=O)cc(C(=O)OC)c1,–,–,–,–,·,·
CC(C)=CCCC(C)NC(=O)NC1CCCCC1 (stereo unspecified),–,–,16.4µM,?,–,–
CCN(CC)C(=O)C1=C(C)N(Cc2ccc(C(C)(C)C)cc2)C(=O)C(CC(=O)NC2CC2)C1 (stereo unspecified),–,–,–,–,–,–
Cc1cccc2nc(-c3cccc(NC(=O)c4ccc(Cl)cc4)c3)cn12,–,?,?,20.6µM,–,–
COc1ccccc1N1CCN(C2CCCCC2NS(=O)(=O)c2ccccc2)CC1 (stereo unspecified),–,–,16µM,21µM,–,–
Cc1cccc(NC(=O)CN2C(=O)C(c3ccc(F)cc3)=NC23CCCCCC3)c1C,–,·,?,?,·,·
CCc1ccccc1NC(=O)C1CCN(S(=O)(=O)c2ccc3c(c2)N(C(C)=O)CCO3)CC1,–,–,–,–,–,–
Cc1ccc(OCc2cc(C(=O)NCc3cc(F)ccc3C)no2)cn1,–,–,?,16.4µM,–,–
CCCn1cc(S(=O)(=O)c2ccc(C)cc2)c(=O)c2cc(OC)ccc21,–,–,–,–,–,–
COc1cccc(C(=O)NNc2c3ccccc3nc3ccccc23)c1,–,–,11.6µM,?,–,–
COCCNC(=O)c1sc2ncn(CC(=O)N3CCCCC3)c(=O)c2c1C,–,–,26µM,?,–,–
CC(C)CC1Nc2ncnc(N3CCN(c4ccccn4)CC3)c2N(Cc2ccc(Cl)cc2)C1=O (stereo unspecified),–,?,23µM,?,?,?
O=[N+]([O-])c1ccc(C=NNc2ccccc2)cc1,–,?,?,–,?,–
Cc1c(C(=O)N(Cc2cccc(Cl)c2)Cc2ccco2)oc2ccccc12,–,?,–,?,·,·
CC1CCc2ccccc2N1CC(=O)Nc1cccc(S(=O)(=O)N2CCCC2)c1 (stereo unspecified),–,–,18µM,16µM,–,–
CCOc1ccc(C(=O)NC(=S)Nc2ccccc2N2CCC(C)CC2)cc1[N+](=O)[O-],–,–,16µM,?,–,–
COc1ccc(/C=N/NC(=O)c2cccs2)c2ccccc12,–,–,8.2µM,?,?,–
COc1cc(/C=N/NC(=O)c2ccoc2C)ccc1O,–,–,–,–,–,–
CCOC(=O)c1c(Nc2ccccc2)nnc(-c2ccccc2)c1-c1ccccc1,–,?,?,?,·,·
Cc1ccc(S(=O)(=O)N(CC2CO2)c2cccc([N+](=O)[O-])c2)cc1 (stereo unspecified),–,?,23µM,12µM,?,?
SMILES,HepG2 tox,TGFb inhibitor,TDP1 cell noCPT,TDP1 cell CPT,HT1080 IDH1KD tx,HT1080NT lethal
NC(=O)C1CCN(c2ncnc3c2c(-c2ccccc2)cn3-c2ccccc2)CC1,–,–,?,?,–,–
O=C(N/N=C/c1ccc([N+](=O)[O-])cc1)c1cccc2cc[nH]c12,–,–,?,–,–,–
COc1ccc(Cc2nnc(SCC(=O)c3ccccc3)o2)cc1,–,–,?,?,–,–
O=C(CCc1nc2ccccc2c(=O)[nH]1)OCC(=O)N1CCc2ccccc21,–,?,–,–,–,–
COc1cc2nc(C3CCC3)nc(N3CCN(c4ccccn4)CC3)c2cc1OC,–,–,9.2µM,9.2µM,–,–
CCC(C(=O)NC1CCCCC1)n1c(SCc2ccccc2F)nc2ccncc21 (stereo unspecified),–,?,?,?,–,–
Cc1ccc2[nH]c3c(NCCN4CCOCC4)ncnc3c2c1,–,–,?,?,–,–
c1ccc2c(c1)CC1(CCCCC1)n1nnnc1-2,–,–,23.1µM,14.6µM,–,–
O=C(CC(c1ccc(F)cc1)c1ccco1)Nc1nccs1 (stereo unspecified),–,–,?,–,?,–
COc1ccc(NC(=O)CSc2c3c(nc4ccccc24)CCCC3)c(OC)c1,–,–,18µM,21µM,?,?
O=c1c2ccccc2nc(/C=C/c2ccc(O)cc2)n1CCc1ccccc1,–,?,8.2µM,7.3µM,?,?
O=C(OCc1ccccc1)c1c(-c2ccccc2)oc2c1C(OCCO)CCC2 (stereo unspecified),·,·,16µM,?,–,–
Cc1nn(C)cc1CNCc1c(C(=O)N2CCCCC2)nc2c(C)cccn12,–,–,–,–,–,–
COc1ccc(C(=O)CSc2nnc(-c3cc4ccccc4cc3O)n2Cc2ccco2)cc1,–,?,?,21µM,?,?
O=C(CCC1CCCN(C(=O)Cc2cccc(F)c2)C1)N1CCN(c2ccccn2)CC1 (stereo unspecified),–,–,–,–,–,–
CC(CN1C(C)CCCC1C)OC(=O)c1cccc(Br)c1 (stereo unspecified),–,–,–,–,–,–
Cc1oc(-c2ccc(C(=O)Nc3ccccc3F)cc2)nc1COc1ccccc1,–,–,?,–,·,·
O=C(CNC(=O)c1ccc2c(=O)n3c(nc2c1)CCC3)Nc1ccc(F)c(F)c1,–,–,–,–,–,–
Brc1ccc2c(c1)C(C1=NCCN1)c1ccccc1CS2 (stereo unspecified),–,–,5.8µM,7.3µM,1µM,0.82µM
O=C(NCC(c1ccco1)N1CCCC1)c1cn(-c2ccccc2)nc1-c1ccc(F)cc1 (stereo unspecified),–,–,10.3µM,16.4µM,–,–
Cc1cc(C)cc(OCC(=O)Nc2ccccc2N2CCCCC2)c1,–,–,?,?,–,–
